Rows were chosen to be rich in hits. Some 21% of all compounds tested hit in one or more screens of this group.
MRP1 act: MRP-1 activation | H69AR cells + doxorubicin, viability rescue, CellTiter-Glo | viability increase, % at 10 µM | 0.61% of 140,000 active;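 active means viability gain under doxorubicin at or above a set limit, the compound median plus 3 SD, cut at about 4.7% in these data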;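 further: MRP-1 overexpressing cells given doxorubicin 25 µM after compound pretreatment; 18-22 h compound pretreatment then 72 h with doxorubicin before readout; 0% = doxorubicin-only wells and 100% = vehicle-treated cells without doxorubicin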
MRP reversal: reverses drug resistance mediated by MRP. H69AR cells + 2 uM doxorubicin, CellTiter-Glo, 72 h. differential viability (reversal), % at 10 µM. 0.04% of 85,000 active. AID 602;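 active means viability drop by adding the cancer drug above about 55%, with treated viability meeting a 40% cutoff, limit read from the data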;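 further: viability without doxorubicin minus viability with 2 µM doxorubicin for each compound; larger differential means the compound sensitizes cells more to doxorubicin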
CYP2C9 activ: CYP2C9 (human) activation; P11712; recombinant CYP2C9, luciferin-H conversion, luminescence; active compounds read high; factor 1 = untreated enzyme, 0 = blocked; activation factor at 5 µM; 1.4% of 96,000 active;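 active means activation factor of 2 or more for CYP2C9 at a 5 µM dose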;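 further: 0 = sulfaphenazole-blocked wells and 1 = vehicle-only wells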
CYP2C19 act: increases human CYP2C19 enzyme activity | P33261 | recombinant CYP2C19, luciferin-H EGE luminescence; active compounds read high; 0 = fully inhibited enzyme, 1 = untreated enzyme | activation factor at 5 µM | 96,000 tested, under 10 active;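 active means activation factor of at least 2 at 5 µM in the primary screen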;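 further: 0 = wells with 2.5 mM tranylcypromine and 1 = vehicle-only wells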
Target sequence (P33261 whole entry, looked up): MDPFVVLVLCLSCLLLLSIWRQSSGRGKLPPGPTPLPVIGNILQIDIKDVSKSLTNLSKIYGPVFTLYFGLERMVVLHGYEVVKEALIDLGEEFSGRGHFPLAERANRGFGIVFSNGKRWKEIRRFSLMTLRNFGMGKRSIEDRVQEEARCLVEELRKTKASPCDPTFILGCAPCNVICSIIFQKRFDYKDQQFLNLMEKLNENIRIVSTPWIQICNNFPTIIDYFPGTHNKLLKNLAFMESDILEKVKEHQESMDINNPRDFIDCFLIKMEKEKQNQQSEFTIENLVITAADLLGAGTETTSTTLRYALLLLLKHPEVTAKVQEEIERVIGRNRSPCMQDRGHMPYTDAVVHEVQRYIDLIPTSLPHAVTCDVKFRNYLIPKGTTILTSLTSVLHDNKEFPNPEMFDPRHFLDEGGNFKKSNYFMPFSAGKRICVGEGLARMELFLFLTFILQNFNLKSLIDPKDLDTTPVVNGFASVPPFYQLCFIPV
CYP2C9 inh: blocks human cytochrome P450 2C9 | P11712 | CYP2C9 Supersomes, luciferin-H conversion, luminescence | inhibition, % at 5 µM | 20% of 96,000 active | AID 777;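 active means blocking of liver enzyme CYP2C9 beyond about 50% at 5 µM, limit read from the data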
CYP2C19 inh: human CYP2C19 inhibition. P33261. CYP2C19 Supersomes, luciferin-H EGE luminescence, 30 min. inhibition, % at 5 µM. 21% of 96,000 active. AID 778;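 active means CYP2C19 inhibition above a set limit at 5 µM in the primary screen, cut at about 50% in these data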;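 further: plate controls were negative control wells for no effect and 2.5 mM tranylcypromine positive control for full effect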
The depositor's hits bear a star; x = not tested or not shown.

SMILES	MRP1 act	MRP reversal	CYP2C9 activ	CYP2C19 act	CYP2C9 inh	CYP2C19 inh
O=C(COCC(=O)Nc1cccc(C(F)(F)F)c1)Nc1cccc(C(F)(F)F)c1	-6	x	0.8	0.2	17	84*
CCn1c(SCC(=O)Nc2cc(C)on2)nnc1-c1ccco1	0	-2	0.7	0.5	33	53*
O=C(O)CCC(=O)Nc1ccc(Cc2ccc(NC(=O)CCC(=O)O)c(O)c2)cc1O	0	0	1.1	1.2	-10	-16
COC(=O)c1ccccc1OCCOCCOc1cccc2cccnc12	-1	x	x	x	x	x
O=c1nc2n(c3c4c(sc13)CCC4)CCC2	0	-30	0.9	0.8	7	15
O=C(CCc1nc2ccccc2s1)OCC(=O)c1ccccc1	1	x	x	x	x	x
Cc1ccc2[nH]c(=O)c(COC(=O)c3cccs3)cc2c1	-2	x	x	x	x	x
COC(=O)[C@@H]1CC[C@H](C)[C@@H](c2ccc(C)cc2)N1C(=O)c1ccc(/C=N/O[C@@H](C)c2cn([C@H](CO)Cc3ccccc3)nn2)cc1	-5	x	x	x	x	x
CC(C)OC(=O)C1C(=O)CC(C)(O)C(C(=O)OC(C)C)C1c1cccc(O)c1 (stereo not drawn)	-1	0	0.8	0.5	22	50
O=C(c1cc(S(=O)(=O)N2CCOCC2)ccc1F)N1CCN(Cc2ccccc2)CC1	-4	3	0.9	0.3	9	75*
CCC(Sc1nc2ccc(N)cc2s1)C(=O)Nc1nccs1 (stereo not drawn)	-2	-12	0.4	0.2	62*	77*
CCn1c(SCC(=O)c2ccc(NS(=O)(=O)c3ccccc3)cc2)nnc1-c1cccs1	-3	-2	0.1	0.8	94*	22
CCOc1ncccc1C(=O)OCC(=O)Nc1ncc(C(F)(F)F)cc1Cl	-1	-6	0.7	0.4	26	62*
O=C(CSc1nccn1-c1ccc(F)cc1)Nc1ccc2c(c1)OCO2	1	7	0.7	0.5	32	52*
CCNC(=S)Nc1ccccc1-c1ccccc1	-2	x	x	x	x	x
COc1ccc(Cc2nnc(SCC(=O)NCC3CCCO3)o2)cc1 (stereo not drawn)	-3	1	1.1	1	-6	-5
Cc1ccc2c(CN3CCC(C)CC3)cc(=O)oc2c1	-4	11	0.3	0	67*	100*
O=C(c1ccccc1)N1CCN(CC(O)COCC2CC=CCC2)CC1 (stereo not drawn)	-1	11	0.9	0.9	8	13
CC(=O)c1cn(C)c(=O)n(C)c1=O	-3	x	x	x	x	x
CC(=O)c1ccc(OC(C)C)c(CN2CCCCC2)c1	-2	-1	1.1	1.1	-9	-11
O=C(NC(=S)NC1C2CC3CC(C2)CC1C3)C12CC3CC(CC(C3)C1)C2 (stereo not drawn)	-3	x	x	x	x	x
COc1ccc(N(CC(=O)O)S(=O)(=O)c2c(C)n[nH]c2C)cc1	1	-3	1.1	1.1	-14	-12
COc1ccc(NC(=O)CN2CCCN(S(=O)(=O)c3ccc(F)cc3)CC2)cc1	-1	3	0.5	0.1	53*	89*
CCNc1nc(N)nc(Oc2ccc(OCc3ccccc3)nn2)n1	-3	14	0.9	0.2	7	76*
COc1ccc(CCNC(=O)c2ccncc2)cc1OC	0	-11	0.6	0.4	43	64*
SMILES	MRP1 act	MRP reversal	CYP2C9 activ	CYP2C19 act	CYP2C9 inh	CYP2C19 inh
O=C(CCc1ccccc1)Nc1ccccc1C(=O)NCc1ccco1	1	20	x	x	x	x
O=C(CSc1nnc(SCc2cccc3ccccc23)s1)N/N=C/C=C/c1ccccc1[N+](=O)[O-]	-2	x	x	x	x	x
COc1ccc(S(=O)(=O)NCc2ccc3c(c2)OCO3)cc1C(=O)O	2	2	1.4	1.1	-44	-11
CCOc1ccccc1NC(=O)NS(=O)(=O)c1ccc(C)cc1	-1	16	0.1	0.8	91*	20
Cc1cccc(C)c1NC(=S)Nc1ccccc1C(=O)NCc1ccco1	-2	x	x	x	x	x
CCCc1[nH][nH]c(=O)c1C(c1cccc(Cl)c1)C(C#N)C#N (stereo not drawn)	-2	-49	0.3	0.3	75*	75*
C=CCOc1c(Br)cc(CNc2ccc(NC(=O)C(C)C)c(OC)c2)cc1OC	-2	x	0.5	0.4	46	61*
Cc1cc(N2CCOCC2)nc(SCc2ccc(Cl)cc2Cl)n1	-1	x	0.4	0.5	64*	48
CCOc1ccc(-c2nnc(SCc3nnc(-c4ccccc4)o3)n2-c2ccccc2F)cc1	-3	-30	0.9	1	6	4
COc1ccc(N2Cc3cccc(C(=O)N4CCN(C(=O)c5ccco5)CC4)c3C2=O)cc1	-3	7	0.4	0.7	64*	26
CCOC(=O)Cc1csc(NC(=O)CSc2nnc(-c3ccc(C)cc3)o2)n1	-1	15	0.2	0.6	84*	38
O=S(Cc1cc(Sc2ccccc2)nc(-c2ccccc2)n1)c1ccccc1 (stereo not drawn)	1	-5	0.1	0	94*	98*
CC(C)CNS(=O)(=O)c1ccc(C(=O)Nc2ccc3c(c2)OCCO3)cc1	-3	-8	0.9	1.1	10	-11
Cc1ccc(-c2ccc(=O)n(CCC(=O)NCCN3CCCCC3C)n2)cc1 (stereo not drawn)	-1	9	1	1	-3	-3
COC(=O)c1ccc(N2CCN(CC(=O)c3ccc(-c4ccccc4)cc3)CC2)c([N+](=O)[O-])c1	-3	x	0.5	0.6	50*	39
COC(=O)c1ccccc1NC(=O)C1CC(c2ccccc2O)=NO1 (stereo not drawn)	-1	6	1.2	0.9	-20	9
COc1ccc(OCCOC(=O)c2cccc(-n3cnnn3)c2)cc1	-1	2	0.4	0.3	58*	66*
Cc1ccc(C2/C(=C(/O)c3ccc(Br)cc3)C(=O)C(=O)N2Cc2ccco2)o1 (stereo not drawn)	-3	7	0.3	1.1	72*	-13
O=C(Nc1ccc(OC(=O)c2ccco2)cc1)c1ccco1	-2	-2	x	x	x	x
c1ccc(Nc2nc(-c3ccccn3)cs2)cc1	0	-13	0.6	0.6	42	38
Cc1ccccc1-c1c(C)oc2cc(O)ccc2c1=O	-2	6	2.2*	0.8	-116	22
CCCc1nc(SCC(=O)N2c3ccccc3CC2C)c2c(C)c(C)sc2n1 (stereo not drawn)	0	x	0.1	0.4	94*	64*
CCOC(=O)c1ccccc1NC(=O)CSc1ncc(C(=O)OCC)c(N)n1	-2	4	0.1	0.6	88*	40

Screening results (PubChem BioAssay)
